PubChem BioAssay AID485297 (National Center for Advancing Translational Sciences (NCATS), 2010)
Among all 320,000 compounds or so, about 9,100 (2.8%) were called active. Not shown: some 3% with an inconclusive outcome. For the sample, actives were picked, then their nearest neighbours and some compounds at random. Unmarked numbers belong to inactive results. Calls follow the shape of the dose curve; as a rule, active = well fitted activation curve with a large enough effect; inconclusive = small, poorly fitted or top-dose-only effect; inactive = no such curve, though single readings can be large or run the other way.

Test: qHTS Assay for Rab9 Promoter Activators; also: nearly all actives have a fitted effect of over 60% in size; as to activation, negative = inhibition: % of control where 0% means no effect
Settings: Huh7 Rab9 promoter-luciferase reporter, luminescence, 24 h; series mostly up to 9.22 µM; activation, negative = inhibition: at the top concentration
Text: NIH Chemical Genomics Center [NCGC] NIH Molecular Libraries Probe Production centers Network [MLPCN] MLPCN Grant: MH089537-01 Assay Submitter (PI): Yiannis A. Ioannou NCGC Assay Overview: Niemann Pick Type C (NPC) is a rare neurodegenerative lipidosis that is characterized by lipid storage in the endosomal/lysosomal system. Treatment modalities for this devastating disease are currently non-existent due to the severe obstacles associated with accessing the central nervous system with proteins or genes (Ioannou, 2000). We have developed a new paradigm, termed "Orphan Receptor Bypass Therapy" (ORByT), to address these disorders. This paradigm posits the existence of endogenous "suppressor" proteins whose expression can dramatically improve LSD pathogenesis. The goal is the identification/discovery of small chemical compounds that can modulate the expression of these proteins and provide a new treatment modality for these devastating disorders. One such protein whose overexpression reverses aspects of the NPC phenotype is Rab9. We have developed and optimized a cell based luciferase reporter assay in 1536 well format for the identification of up-regulators of the Rab9 promoter.
The Rab9 promoter is cloned in front of the luciferase reporter gene, therefore […] promoter activation results in luciferase expression. Frozen stock of the Rab9 promoter transfected Huh7 cells were obtained from the laboratory of Dr. Yiannis Ioannou (The Mount Sinai School of Medicine, New York, NY). Cells were propagated and maintained at NCGC in medium containing RPMI-1640 supplemented with 10% FBS, 2mM L-glutamine, and 50ug/ml penicillin/streptomycin. Cells were harvested in and plated for assays in OP-MEM I reduced-serum medium supplemented with 10% FBS. The Amplite luciferase reporter gene assay kit was purchased from ABD Bioquest and prepared/stored according to manufacturers recommendations. qHTS Assay Setup: 1.Dispensed 5ul of Huh7 cells stably expressing Rab9-luciferase at a density of 1500 cells per well 1536-well plates. 2.Incubate cells at 37C, 5% CO2, and 95% humidity for 2 hours. 3.Transferred 23nl per well of compound in DMSO solution. 4.Incubated at 37C, 5% CO2, and 95% humidity for 24 hours. 5.Dispensed 3ul per well of Amplite reagent(ABD Bioquest) per well. 6.Incubate at ambient for 10 minutes. 7.Read using the luminescence protocol on the ViewLux plate reader (Perkin Elmer).
Potency is read from the fitted curve at half-maximal effect.

SMILES | activation, negative = inhibition | Potency
OC(c1nnc(-c2ccccc2)o1)c1cccs1 (centres undefined) |  | 4.47 µM (active)
CN(c1ccccc1)S(=O)(=O)c1ccc(Cl)c(C(=O)NCCc2c[nH]c3ccccc23)c1 | -1.2% | 
COc1ccc(-c2[nH]nc(-c3ccccc3)c2-c2nc3ccccc3[nH]2)cc1 | -2.29% | 
O=C(NCCCn1ccnc1)c1cc(-c2ccccc2)on1 |  | 3.98 µM (active)
COc1ccccc1N1CCN(C(=O)C2Cc3ccccc3CN2C(=O)c2ccco2)CC1 (centres undefined) | -6.97% | 
CC(=O)c1ccc(N2CCN(C(=O)c3ccc(Cl)c(S(=O)(=O)NC4CC4)c3)CC2)c(F)c1 | -4.16% | 
O=C1C2C3C=CC(C3)C2C(=O)N1c1ccc(-c2nc3ccccc3c(=O)o2)cc1 (centres undefined) | 3.04% | 
CCN1/C(=C/C(=S)Nc2ccccc2)Sc2ccccc21 |  | 2.82 µM (active)
Cc1nn(C(C)C(=O)N2CCOCC2)c(=O)c2nn(-c3ccccc3)c(C)c12 (centres undefined) | -3.34% | 
CCC(=O)c1cc(F)ccc1OCC(=O)Nc1ccc2c(c1)OCCO2 | 1.71% | 
COc1ccc2c(C)cc(SCC(=O)NCC3CCCO3)nc2c1 (centres undefined) | -0.334% | 
COc1ccc(/C=N/NS(=O)(=O)c2ccc(NC(C)=O)cc2)cc1 | -2.84% | 
CN(C(=O)COc1ncnc2c1cnn2-c1ccccc1)C1CCCCC1 | -10.6% | 
CCc1ccc(C(=O)N2CCN(S(=O)(=O)c3sc(C(=O)O)c(C)c3C(=O)O)CC2)cc1 | 0.966% | 
CC(C)c1ccc(NC(=S)NC2CC3C=CC2C3)cc1 (centres undefined) |  | 2.82 µM (active)
C=CCSc1ccc(S(=O)(=O)N2CCN(C)CC2)cn1 | -0.521% | 
N=c1c2c(-c3ccccc3)c(-c3ccccc3)n(Cc3ccccc3)c2ncn1CCCO | -18.6% | 
COc1cc(OC)cc(C(=O)NCC(=O)OCc2csc(-c3ccccc3)n2)c1 | -5.11% | 
Cc1cccc(C)c1NC(=O)CN(C)C(=O)CCC(=O)c1ccccc1 | 1.5% | 
O=C1C(C=NCC2CCCO2)=C(O)c2ccccc21 (centres undefined) |  | 2.82 µM (active)
CC(C)n1ncc2c(C(=O)NCc3ccccc3CN(C)C)cc(C3CC3)nc21 | -0.739% | 
Cc1ccc(F)cc1S(=O)(=O)Nc1cccc(C(=O)N2CCCC(C(N)=O)C2)c1 (centres undefined) | -1.43% | 
O=C(COC(=O)c1c(Cl)cccc1Cl)Nc1cccc(S(=O)(=O)NC2=NCCCCC2)c1 | 0.239% | 
CSc1ccccc1N1CCN(CCCCCC(=O)NC2CCCc3ccccc32)CC1 (centres undefined) | -35.3% [at 46.1 µM] | 
CC1(C)NC(=O)N(CC(=O)N2CCN(S(=O)(=O)c3ccccc3F)CC2)C1=O | -3.99% | 
Cc1ccc(F)cc1NC(=O)c1ccc2c(c1)OCO2 | 8.79% | 
COc1cccc(C(=O)N/N=C(\C)c2cccc(NC(=O)c3ccc(F)cc3)c2)c1OC | 0.209% | 

SMILES | activation, negative = inhibition | Potency
CC(=O)c1cc(C#N)c(SCC(=O)C(C)(C)C)nc1C |  | 2.51 µM (active)
COc1ccc(CNC(=O)COC(=O)c2c(C)nn(-c3ccccc3)c2C)cc1OC | -7.89% | 
N#Cc1ccc(C2=CC(=O)C[C@H](c3ccc(Cl)cc3)C2)cc1 | -1.27% | 
O=C(CSc1n[nH]c(-c2cccs2)n1)N1CCCCC1 | 17.7% | 
Cc1ccc(C(=O)NNC(=O)c2cc3cc4ccccc4nc3s2)cc1 | 1.92% | 
Cc1cc2oc(C(=O)Nc3c(C)n(C)n(-c4ccccc4)c3=O)c(C)c2cc1Cl | -5.97% | 
c1ccc(C2CCC(N3CCC(N4CCCCC4)CC3)CC2)cc1 (centres undefined) | -8.43% | 
Nc1[nH][nH]c(=O)c1N=Nc1ccc2c(c1)OCO2 |  | 3.55 µM (active)
COc1cccc(-n2c(SCC(=O)NC3CCS(=O)(=O)C3)nc3ccccc3c2=O)c1 (centres undefined) | 2.33% | 
CCc1nc(SCC(=O)NNC(=O)c2ccc(C)cc2)c2ccccc2n1 | -0.467% | 
O=C(Nc1cccc(-n2cnnn2)c1)c1cccnc1 | -7.65% | 
CC(=O)NC(c1cccs1)c1cc(Br)c2cccnc2c1O (centres undefined) | -37.8% | 
Cc1ccc(-c2nn(-c3ccccc3)cc2C(=O)NC2CCC(O)CC2)cc1 (centres undefined) | 14.2% | 
Cc1noc(NS(=O)(=O)c2ccc(N/C=C/C(=O)c3ccccc3)cc2)c1C | -4.95% | 
COc1cc2ccccc2cc1C(=O)Nc1ccncc1 | 18.7% | 
CC1CCCN(C(=O)c2cc(-c3ccco3)nc3ccccc23)C1 (centres undefined) | -3.82% | 
C/C(=N\Nc1nc(Nc2ccccc2)nc(N2CCOCC2)n1)c1cccs1 | -9.1% | 
O=C(CN1CCCSc2ccccc21)N1CCN(S(=O)(=O)c2cccc(F)c2)CC1 | -7.54% | 
COc1ccc2nc(C)cc(Nc3cccc(C(=O)O)c3)c2c1 | 0.435% | 
O=c1c(-c2ccccc2)coc2cc(O)ccc12 |  | 2.82 µM (active)
CCN(C(=O)CSc1nc(N)cc(=O)[nH]1)C1CCS(=O)(=O)C1 (centres undefined) | -1.42% | 
CCN1C(=O)C(=O)N(CC(=O)Nc2cc(C)ccc2C)C1=O | -3.55% | 
CC(C)N(C(=O)CSc1nnc(NC2CC2)s1)c1ccccc1 | -5.19% | 
CCOc1ccc2cc(C#N)c(SCC(=O)OC)nc2c1 |  | 1.58 µM (active)
Cc1cccnc1CC(C)NC(=O)c1cc(COc2cncc(Cl)c2)on1 (centres undefined) | 21.8% | 
Cc1ccc(C(=O)Nc2ccc(C)c(S(=O)(=O)N(C)C)c2)s1 |  | 1 µM (active)
CC(C)(C)c1ccc(S(=O)(=O)N2CCN(C(=O)c3ccc4c(c3)C(=O)N(Cc3ccncc3)C4=O)CC2)cc1 | 0.095% | 
